# Hits are enriched below; roughly 2.7% of the tested compounds scored in any of these assays.
# KKLEB cytotox – counter-screen for CF NF-kB inhibitors: cytotoxicity | KKLEB CF airway cells viability, ATPlite luminescence, overnight; stronger effect = lower value; cells stimulated with P. aeruginosa culture filtrate | activity change (cytotoxicity), % at 5 µM | 360,000 compounds, 0.36% hits;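 active = corrected activity change at or below -50% at 5 µM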
# CF NFkB block – inhibitors of cystic fibrosis induced NF-kB | KKLEB NF-kB-GFP reporter, PAF-induced, GFP fluorescence overnight | inhibition, % at 5 µM | 360,000 compounds, 0.86% hits;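 active = at least 50% inhibition at 5 µM, scaled per plate between neutral and stimulator controls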;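 note: PAF is a Pseudomonas aeruginosa culture filtrate used as stimulus; plate controls were PAF-stimulated DMSO wells for no effect and unstimulated DMSO wells for full effect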
# MITF TRPM1 inh – MITF TRPM1 promoter inhibition in SK-MEL-5 cells | AID 488899 | inhibition, % at 12.5 µM | 330,000 compounds, 0.83% hits | SK-MEL-5 TRPM1 promoter luciferase, 24 h;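 active = mean inhibition across replicates of 60% or more, whatever share of single replicates reaches that level; inconclusive = some that reach 60%, reason not given; inactive = mean inhibition across replicates below 60%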
# Shn3 inh set2 – reduces Shn3 3'UTR luciferase signal in osteoblasts; Clone20 osteoblast Shn3 3'UTR firefly luciferase, 24 h; inhibition, % at 12.5 µM; 360,000 compounds, 0.52% hits; AID 588674;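 active = mean inhibition of at least 75% with every replicate also reaching 75%; inconclusive = mean inhibition at least 75% but some replicate below; inactive = mean inhibition below 75%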;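 note: 0% = median of neutral control wells and 100% = pilot-screen positive control compound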
# HIF-2a block – inhibitors of HIF-2a; 786-0 RCC cells HIF-2a reporter, luciferase luminescence, overnight; inhibition, % at 18.8 µM; 360,000 compounds, 0.72% hits; AID 624352;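 active = inhibition of the luminescence signal of 40% or more relative to plate controls, in a single-dose primary screen at 18.75 µM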
# Peg3 prom inh-1 – Peg3 promoter activity inhibition; HeLa PEG-Prom luciferase reporter, luminescence, overnight; inhibition, % at 20 µM; 360,000 compounds, 1.7% hits; AID 588405;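 active = inhibition of at least 50% at 20 µM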
# Peg3 prom inh-2 – Peg3 promoter inhibition confirmation. shares compounds with Peg3 prom inh-1. HeLa PEG-Prom luciferase reporter, luminescence, overnight. inhibition, % at 20 µM. 1,300 compounds, 84% hits. AID 602417;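 active = at 20 µM dose, 40% or more inhibition averaged across four replicates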
# * hit, by the source's call; u = inconclusive; x = no result shown.
SMILES,KKLEB cytotox,CF NFkB block,MITF TRPM1 inh,Shn3 inh set2,HIF-2a block,Peg3 prom inh-1,Peg3 prom inh-2
Cn1c(Cc2ccccc2)nc(=O)c2ccccc21,2.6,3.5,x,2.0,10.0,12.0,x
O/N=C(\c1ccc(Cl)cc1Cl)c1ncc(C(F)(F)F)cc1Cl,5.7,2.5,-7.2,51.2,16.3,57.2*,47.2*
Nc1ccc(-c2nc3ccccc3o2)cc1,-2.4,-16.2,0.3,-23.8,-129.5,-305.7,x
COc1ccc(CN2CCC[C@]3(N[C@H](c4ccc(C)cc4)[C@@H]4C(=O)N(Cc5ccccc5)C(=O)[C@@H]43)C2=O)cc1,10.9,3.7,x,7.1,8.5,1.3,x
COc1cc(OC)cc(C(=O)Nc2ccccc2-c2nnn(CC(=O)Nc3cc(C)on3)n2)c1,-6.9,17.1,-0.9,-0.9,7.5,71.0*,19.2
COc1ccc(NC(=O)c2cccc3c(-c4ccc(O)c(OC)c4)coc23)cc1,-10.5,-15.7,x,22.4,-80.5,-14.8,x
CCCc1nc2oc3c(Cl)ncnc3c2c2c1CCCC2,-8.1,6.2,27.7,7.4,19.7,99.1*,34.4
CCN1CCCC1CN(Cc1cc2ccc(C)cc2[nH]c1=O)C(=S)Nc1ccc(OC)cc1 (stereo unspecified),-4.9,14.4,12.8,-5.1,34.6,63.1*,79.6*
COC(=O)C1=C(C)N(Cc2ccccc2)C(=NCc2cc(OC)c(OC)c(OC)c2)N[C@H]1c1ccccc1,x,x,-1.2,0.7,x,x,x
CCOC(=O)N1CCN(S(=O)(=O)c2ccc(C(=O)Nc3nc4ccc(F)cc4s3)cc2)CC1,-38.4,39.1,4.5,83.9,-1.0,54.5*,-6.5
O=C(Nc1ccc2oc(-c3ccncc3)nc2c1)c1ccc([N+](=O)[O-])o1,-19.9,48.5,72.2*,u,6.2,102.0*,97.7*
CC(C)[C@@H]1Cc2[nH]n(C)c(=O)c2[C@H](c2ccc(Cl)cc2)O1,x,x,x,x,-2.5,x,x
COC(=O)c1cc(OC)c(OC)cc1NC(=O)CCN1C(=O)C2CCCCC2C1=O (stereo unspecified),3.6,-11.1,x,7.3,7.1,0.4,x
O=C(Nc1ccc(Cl)cn1)C1CCN(c2ncnc3c2nc2n3CCCCC2)CC1,1.8,3.5,21.6,57.2,16.7,5.3,x
COc1cc2nc(N(CCCN(C)C)C(=O)c3ccc(S(=O)(=O)N4CCc5ccccc5C4)cc3)sc2cc1OC,-1.7,-3.1,11.8,-26.6,-3.7,36.3,x
COc1cc2c(C)nc3c(c(C)nn3-c3ccccc3)c2cc1OC,-5.3,-55.3,-10.8,3.8,14.0,-6.5,x
COc1cccc(/C=N/NC(=O)c2ccc(-c3ccccc3)cc2)c1O,2.1,2.1,69.0*,91.2*,12.0,55.4*,69.0*
COCCc1ccc(OC2(C)CCN(Cc3ccc(OC)c4ccccc34)C2)cc1 (stereo unspecified),6.2,-18.8,x,1.5,2.9,21.3,x
CC(C)n1nc(C(=O)Oc2cccc(Cl)c2Cl)c2ccccc2c1=O,-10.7,13.1,5.1,-16.0,-5.3,31.5,x
Cc1cc(C)cc(NS(=O)(=O)c2ccc3[nH]cc(C(=O)NCc4ccco4)c(=O)c3c2)c1,-0.2,-9.6,22.6,42.8,24.4,55.0*,71.3*
CCOc1cccc2sc(N(CCCN(C)C)C(=O)c3ccc(S(=O)(=O)N(C)Cc4ccccc4)cc3)nc12,-26.0,26.3,94.5*,50.3,3.4,98.2*,94.7*
CCOC(=O)c1c(NC(=O)Cc2ccccc2)sc2c1CC(C)(C)NC2(C)C,-21.8,9.7,-3.0,6.1,0.6,21.2,x
CCN(CC)c1ccc(NC(=O)Cn2c(C(C)NC(=O)c3ccccc3)nc3ccccc32)cc1 (stereo unspecified),-5.1,-2.1,6.2,7.2,-3.3,78.5*,10.0
CC(C)n1nc(C(=O)Oc2cc(Cl)ccc2Cl)c2ccccc2c1=O,-13.4,9.2,6.7,-7.9,3.0,53.5*,65.1*
Cc1nc(C)c(C(=O)N/N=C/c2cc(Br)ccc2O)s1,4.0,3.7,63.1*,x,7.5,50.3*,61.2*
SMILES,KKLEB cytotox,CF NFkB block,MITF TRPM1 inh,Shn3 inh set2,HIF-2a block,Peg3 prom inh-1,Peg3 prom inh-2
CN(C)CCNc1ncnc2c1sc1nc(N3CCCC3)c3c(c12)CC(C)(C)OC3,-16.5,15.7,19.5,3.8,23.5,57.2*,67.5*
CCC(c1ccc(O)c(O)c1)C(CC)c1ccc(O)c(O)c1 (stereo unspecified),-21.2,84.1*,0.6,26.3,78.6*,100.3*,97.7*
Nc1c(C(=O)Nc2cccc(C(=O)O)c2)sc2nc3c(cc12)CCCC3,-16.9,13.2,80.4*,32.2,76.8*,69.1*,54.9*
Cc1ccc(-c2cc3c(nn2)-c2ccccc2C3=O)cc1,-74.6*,-3.2,78.2*,80.5,26.9,76.1*,66.6*
COC(=O)C1=C(C)N(Cc2ccccc2)C(=NCc2cccc(Cl)c2)N[C@H]1c1ccccc1,-24.9,42.2,11.2,0.7,-1.1,101.2*,98.0*
COc1ccccc1C(O)c1ncc(-c2ccccc2C)[nH]1 (stereo unspecified),3.2,2.7,x,-14.4,-9.8,8.9,x
COc1ccccc1NC(=O)c1cc(-c2cc(OC)c(OC)c(OC)c2)nc2ccccc12,-11.5,28.6,10.8,0.3,-3.1,54.1*,73.9*
CN(C)c1ccc(Cc2ccc(N(C)C)cc2)cc1,-4.8,4.3,x,-6.1,-36.3,-9.7,x
CN(CC(=O)Nc1ccc(Cl)c(C(F)(F)F)c1)C(=O)c1cc(-c2ccncc2)nc2ccccc12,-21.8,-1.0,-5.2,25.8,17.1,77.1*,91.5*
Cc1ccc(Cl)cc1Nc1nc(-c2sc(NC(=O)c3ccco3)nc2C)cs1,-12.6,-28.0,68.1*,8.2,8.1,90.3*,87.6*
CCC(C)Sc1cccc(-c2nc3ccc(Cl)cn3c2NCc2ccccc2)c1 (stereo unspecified),-2.0,10.3,-27.5,24.6,-124.2,-34.0,x
Cc1ccc(-c2cn(-c3ccccc3)c3[n+]2CCCS3)cc1,3.6,-15.1,43.2,76.6,16.5,15.4,x
COc1ccc(-c2nn(-c3ccccc3)cc2/C=N/NC(=S)NC(C)C)cc1OC,0.5,-11.4,-9.4,29.5,31.7,46.1,x
CCn1c2ccccc2c2cc(NC(=O)C(C)OC(=O)c3ccc(NC(=O)CC#N)cc3)ccc21 (stereo unspecified),-65.2*,45.4,45.9,16.1,1.6,66.9*,55.3*
Cc1cc(NC(=O)c2cncc(Br)c2)ccc1NC(=O)c1cc2ccccc2o1,-5.5,-2.6,65.4*,68.5,18.6,85.2*,35.1
CN1CCC(NC(=O)c2cc(-c3cccc(Br)c3)nc3ccccc23)CC1,-3.8,-11.1,-4.4,-32.7,-19.1,105.3*,78.9*
COc1ccc(CN2C(=O)C(CC(=O)NCC3CCCCC3)CC(C(=O)N(C)C)=C2C)cc1 (stereo unspecified),1.0,-9.8,x,-25.0,-3.5,0.2,x
COc1cccc(/C=N/NC(=O)c2c(C)nc3ccc(Cl)cn23)c1O,-0.2,-14.0,70.5*,89.7*,2.1,56.2*,71.1*

# Screens from PubChem BioAssay.
